The record followed here is PubChem BioAssay (NCATS).

The nature of assay [1]: qHTS of pediatric cancer cell lines to identify multiple opportunities for drug repurposing: Primary screen for BT-37 cells (AID 1347094). Further: potency means the concentration at half of the fitted maximal effect. An outline of the steps: (§1)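 CRCs from 8- or 11-point titrations (lowest final 0.59 nM NPC, 0.78 nM MIPE). Cell viability: CellTiter-Glo after 48 h incubation, 15 min room-temperature development, luminescence imaging.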
In general terms: Quantitative high-throughput screening tests each substance at several concentrations.

A short description of assay [2]: qHTS of pediatric cancer cell lines to identify multiple opportunities for drug repurposing: Primary screen for U-2 OS cells (AID 1347096). Further: nearly all actives have a fitted effect of over 50% in size. An outline of the steps: (§2)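 Cells (500-1,000/well) rested 5 h, then received compounds for 48 h; metabolically active cells were measured by CellTiter-Glo luminescence. Final concentrations spanned up to 46 µM (MIPE, 11-point) or 0.59 nM-46 µM (NPC, 8-point) in primary screens, 11-point in follow-ups.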

The nature of assay [3]: qHTS of pediatric cancer cell lines to identify multiple opportunities for drug repurposing: Primary screen for SK-N-SH cells (AID 1347098). Further: nearly all actives have a fitted effect of over 65% in size. Further: potency means the concentration at half of the fitted maximal effect. The essentials: as §2
The nature of assay [4]: qHTS of pediatric cancer cell lines to identify multiple opportunities for drug repurposing: Primary screen for NB1643 cells (AID 1347099). Further: nearly all actives have a fitted effect of over 50% in size. The essentials:
as §1

The nature of assay [5]: qHTS of pediatric cancer cell lines to identify multiple opportunities for drug repurposing: Primary screen for BT-12 cells (AID 1347101). Further: nearly all actives have a fitted effect of over 25% in size. Further: potency means the concentration at half of the fitted maximal effect. An outline of the steps:
as §2

A short description of assay [6]: qHTS of pediatric cancer cell lines to identify multiple opportunities for drug repurposing: Primary screen for Rh18 cells (AID 1347102). Further: nearly all actives have a fitted effect of over 65% in size. Further: potency means the concentration at half of the fitted maximal effect. An outline of the steps:
as §2

The nature of assay [7]: qHTS of pediatric cancer cell lines to identify multiple opportunities for drug repurposing: Primary screen for LAN-5 cells (AID 1347100). Further: potency means the concentration at half of the fitted maximal effect. An outline of the steps: as §2
Assay [8] in a line: qHTS of pediatric cancer cell lines to identify multiple opportunities for drug repurposing: Primary screen for NB-EBc1 cells (AID 1347095). The essentials:
as §1

Assay [9] in a line: qHTS of pediatric cancer cell lines to identify multiple opportunities for drug repurposing: Primary screen for Saos-2 cells (AID 1347097). Further: nearly all actives have a fitted effect of over 40% in size. Further: potency means the concentration at half of the fitted maximal effect. The essentials:
as §1

Results filed as inconclusive are left out. The source made the active and inactive calls. The call rests on the fitted dose curve; in most records, active means well fitted curve in the direction sought with a large enough effect; inconclusive means small, poorly fitted or top-dose-only effect, or another doubt; inactive means no such curve, though single readings can be large; an effect the other way counts as inactive or inconclusive.

As for `COc1ccc(OC(=O)N(CC(=O)O)Cc2ccc(OCCc3nc(-c4ccccc4)oc3C)cc2)cc1`, the Potency entry in assay [1], in [2], in [3], in assay [4], in [5] and in [6] was “inactive” each time.
For the molecule `O=C(NO)c1ccccc1`, the Potency result in assay [2], in [7] and in assay [5] was “inactive” throughout.
Regarding `c1ccc(C(O[C@H]2CCCN(CCc3ccc4c(c3)OCO4)C2)c2ccccc2)cc1`, the Potency result in [8], in [2], in [9], in assay [4], in assay [7] and in [5] was “inactive” throughout. Besides, in assay [6], the Potency result was “inactive”.
As for `NC(=O)C1(N2CCCCC2)CCN(CCCN2c3ccccc3CCc3ccc(Cl)cc32)CC1`, the results for the Potency in assay [9], in assay [3] and in assay [5] were 21.1 µM (active), 13.7 µM (active) and 19.5 µM (active), respectively.
`OC(CCCN1CCCCC1)(c1ccccc1)c1ccccc1`: the Potency result in assay [8], in assay [9], in [3], in assay [4], in [7] and in [6] was “inactive” each time.
Consider `C[C@@H](O[C@H]1OCCN(Cc2n[nH]c(=O)[nH]2)[C@H]1c1ccc(F)cc1)c1cc(C(F)(F)F)cc(C(F)(F)F)c1`, for which the Potency was 21.9 µM (active) in [1]; 11.9 µM (active) in [9]; 34.4 µM (active) in [3]; 15.5 µM (active) in assay [5]; 23.7 µM (active) in [6].
In the case of `Cc1cc(OCCOCC[N+](C)(C)Cc2ccccc2)ccc1C(C)(C)CC(C)(C)C`, the Potency in assay [1] was 0.001 µM (active); in assay [9], 13.3 µM (active); in [3], 34.4 µM (active); in [7] it was 21.1 µM (active); in assay [5], 6.17 µM (active); in assay [6], 10.6 µM (active).
In the case of `CC(C)C(C)(C)C(C)(C)C(C)(C)S`, the Potency entry in assay [8], in [9], in [3], in assay [4], in [7] and in assay [5] was “inactive” throughout. Moreover, the Potency result in [6] was “inactive”.
For the molecule `CCOC(=O)N1CCC(n2c(=O)[nH]c3cc(Cl)ccc32)CC1`, the Potency entry in [9], in assay [3], in [4], in assay [7] and in [6] was “inactive” each time.
On to `CC(NCCC(c1ccccc1)c1ccccc1)c1ccccc1` (stereo unspecified), for which the Potency in assay [9] was 26.6 µM (active); in assay [7], 23.7 µM (active); in [5], 27.6 µM (active).
`COc1c(C)c2c(c(O)c1C/C=C(\C)CCC(=O)OCCN1CCOCC1)C(=O)OC2`: the Potency is 0.347 µM (active) in [1] and 0.841 µM (active) in [7].
In the case of `C=CCNc1nc(NCC=C)nc(N2CCN(C(c3ccc(F)cc3)c3ccc(F)cc3)CC2)n1`, the Potency entry in [8], in assay [4] and in assay [7] was “inactive” each time.
`CCCCCCCCCCCCCCCC[N+](C)(C)Cc1ccccc1`: the Potency in assay [1] was 30.9 µM (active); in assay [9], 23.7 µM (active); in [7], 21.1 µM (active); in assay [5] it was 11 µM (active); in assay [6], 11.9 µM (active).
As to `CCOC(=O)C1=C(C)NC(C)=C(C(=O)OCC)C1c1ccccc1/C=C/C(=O)OC(C)(C)C`, the Potency in assay [3] was 27.3 µM (active).
As to `CCCCCOc1ccccc1/C(=C\SC)n1ccnc1`, the Potency result in [2], in assay [3], in assay [7] and in assay [6] was “inactive” in each case.
Take `CCOC(=O)c1ccc(O)c(O)c1`: the Potency result in [1], in assay [2], in assay [4] and in assay [6] was “inactive” each time.
Take `CCCC(=O)O[C@]1(C(=O)CCl)[C@@H](C)C[C@H]2[C@@H]3CCC4=CC(=O)C=C[C@]4(C)[C@@]3(F)C(=O)C[C@@]21C`: the Potency result in [2], in assay [3], in assay [4] and in [6] was “inactive” throughout.
Regarding `CCCC(=O)c1cc(O)c(O)cc1O`, the Potency entry in assay [2], in assay [4] and in assay [5] was “inactive” each time.
For the molecule `CC(=O)OC/C=C(C)/C=C/C=C(C)/C=C/C1=C(C)CCCC1(C)C`, the Potency result in [8], in assay [2], in assay [3], in [4], in assay [7] and in [6] was “inactive” throughout.
On to `CCCN(CCC)C(=O)C(CCC(=O)OCCCN1CCN(CCOC(=O)Cc2c(C)n(C(=O)c3ccc(Cl)cc3)c3ccc(OC)cc23)CC1)NC(=O)c1ccccc1` (stereo unspecified), for which the Potency entry in assay [2], in [4] and in assay [5] was “inactive” in each case.
For `O=C(CCC1CCN(Cc2ccccc2)CC1)c1ccc2c(c1)NCCCC2`, the Potency result in assay [8], in [2], in assay [9], in [4], in [7] and in assay [6] was “inactive” each time.
For the molecule `O=C1OC2(c3ccccc31)c1cc(I)c(O)c(I)c1Oc1c2cc(I)c(O)c1I`, the Potency result in [1], in assay [2], in assay [3] and in assay [7] was “inactive” in each case.
In the case of `CC(=O)Oc1ccc(C2(c3ccc(OC(C)=O)cc3)Oc3ccccc3NC2=O)cc1`, the Potency is 11.9 µM (active) in assay [9] and 19.5 µM (active) in assay [5]. In addition, the Potency entry in [6] is “inactive”.
For the molecule `CC(C(O)c1ccccc1)N(C)CCOC(c1ccccc1)c1ccccc1` (stereo unspecified), the Potency result in assay [8] was “inactive”. The Potency in [3] was 30.7 µM (active).
Take `CCCCCCOC(=O)NC(=N)c1ccc(NCc2nc3cc(C(=O)N(CCC(=O)OCC)c4ccccn4)ccc3n2C)cc1`: the Potency entry in [2], in [4] and in assay [6] was “inactive” in each case.
As for `Cc1c(C)c2c(c(C)c1OC(=O)CCC(=O)OCCO)CC[C@@](C)(CCC[C@H](C)CCC[C@H](C)CCCC(C)C)O2`, the Potency result in [2] and in [9] was “inactive” each time.
